Compounds without any hit were thinned out: in the full panel of roughly 79,000, 15% have a hit. The source made the active and inactive calls. No stated cut-off is given here; in the data, active means growth inhibition above about 70%; inactive means the rest.
Key:
[1] = NCI Yeast Anticancer Drug Screen. Data for the rad50 strain (AID 155);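 further: 0% = growth of vehicle-only cultures of the same strain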; settings: S. cerevisiae rad50 strain growth inhibition, active compounds read high
Outline: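 A DNA repair-deficient yeast mutant serves as the test organism; compound-induced growth inhibition is calculated against vehicle-treated cells.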

[2] = NCI Yeast Anticancer Drug Screen. Data for the mec2-1 strain (AID 157); settings: S. cerevisiae mec2-1 strain, active compounds read high
Outline: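 Compounds were applied to mec2-1 yeast cells. Their growth was then compared with that of vehicle-treated cultures to give growth inhibition.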

[3] = NCI Yeast Anticancer Drug Screen. Data for the sgs1 mgt1 strain (AID 161);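 further: 0% = growth of cultures given vehicle only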; settings: S. cerevisiae sgs1 mgt1 strain, active compounds read high
Outline: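 Percent growth inhibition was derived by comparing compound-exposed mutant yeast with vehicle-exposed cultures. The strain carries alterations in DNA damage repair.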

[4] = NCI Yeast Anticancer Drug Screen. Data for the cln2 rad14 strain (AID 165);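 further: 0% = growth equal to vehicle treated cultures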; settings: S. cerevisiae cln2 rad14 strain, active compounds read high
Outline: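 Strain: cln2 rad14 yeast, altered in cell cycle control and DNA damage repair. Read-out: growth inhibition vs vehicle.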

[5] = NCI Yeast Anticancer Drug Screen. Data for the bub3 strain (AID 167); settings: S. cerevisiae bub3 mutant strain, active compounds read high
Outline: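 Inhibition values come from growth of compound-treated mutant yeast normalised to vehicle-treated controls.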

[6] = NCI Yeast Anticancer Drug Screen. Data for the mlh1 rad18 strain (AID 175); settings: S. cerevisiae mlh1 rad18 strain growth inhibition, active compounds read high
Outline: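 A repair-deficient yeast strain is exposed to test compound, and growth is scored relative to vehicle-treated controls.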

[7] = at 5.0 µM (retest, dose inferred, filed as 0.5)
[8] = at 50.0 µM (retest, dose inferred, filed as 5.0)

Measured: growth inhibition

CCOC(=O)C(Cc1ccc(O)cc1)NCc1ccc(N(CCCl)CCCl)cc1 (configuration not stated)
active: [1]; [7] 83% | [1]; [8] 83% | [2]; [8] 94% | [3]; [8] 99% | [3]; at 50.0 µM 72.2% | [4]; [8] 84% | [5]; [8] 94% | [6]; [7] 80% | [6]; [8] 76% | [6]; at 50.0 µM 76.7%
inactive: [1]; at 50.0 µM 37.8% | [2]; [7] 36% | [2]; at 50.0 µM 69.1% | [3]; [7] 64% | [4]; [7] 52% | [4]; at 50.0 µM 56.7% | [5]; [7] 65% | [5]; at 50.0 µM 69.5%

COc1ccc(CNCCc2ccc(O)c(OC)c2)cc1O
inactive: [1]; [7] 1% | [1]; [8] 0% | [1]; at 50.0 µM 31.4% | [2]; [7] 1% | [2]; [8] 3% | [2]; at 50.0 µM -2.8% | [3]; [7] 4% | [3]; [8] 7% | [3]; at 50.0 µM -0.55% | [4]; [7] -5% | [4]; [8] 5% | [4]; at 50.0 µM -6.35% | [5]; [7] -3% | [5]; [8] -3% | [5]; at 50.0 µM 8.7% | [6]; [7] -1% | [6]; [8] 8% | [6]; at 50.0 µM -4.45%

C/C(=N\N=C(\[Se])N1CCN(c2ccccn2)CC1)c1ccccn1
active: [1]; [8] 88% | [1]; at 50.0 µM 70.3% | [2]; [8] 98% | [3]; [8] 95% | [3]; at 50.0 µM 82% | [4]; [8] 83% | [5]; [8] 96% | [5]; at 50.0 µM 93.2% | [6]; [8] 93% | [6]; at 50.0 µM 78.2%
inactive: [1]; [7] -2% | [2]; [7] -1% | [2]; at 50.0 µM 70% | [3]; [7] 5% | [4]; [7] -9% | [4]; at 50.0 µM 9.4% | [5]; [7] 9% | [6]; [7] 59%

CCC[CH2][Sn]([F])([CH2]CCC)[O][Sn]([F])([CH2]CCC)[CH2]CCC
inactive: [1]; [7] 51% | [2]; [7] 46% | [3]; [7] 50% | [4]; [7] 34% | [5]; [7] 54% | [6]; [7] 48%
active: [1]; [8] 98% | [1]; at 50.0 µM 97.5% | [2]; [8] 99% | [2]; at 50.0 µM 98.9% | [3]; [8] 98% | [3]; at 50.0 µM 98.2% | [4]; [8] 98% | [4]; at 50.0 µM 98.3% | [5]; [8] 96% | [5]; at 50.0 µM 98.5% | [6]; [8] 97% | [6]; at 50.0 µM 98.2%

C[As](c1ccc(Br)cc1)c1ccc(Br)cc1
active: [3]; at 50.0 µM 75.5%
inactive: [1]; [7] -4% | [1]; [8] 1% | [1]; at 50.0 µM 3.6% | [2]; [7] -2% | [2]; [8] 20% | [2]; at 50.0 µM 25.8% | [3]; [7] 7% | [3]; [8] 46% | [4]; [7] -5% | [4]; [8] -18% | [4]; at 50.0 µM 52.1% | [5]; [7] 2% | [5]; [8] 44% | [5]; at 50.0 µM -14.2% | [6]; [7] 6% | [6]; [8] 22% | [6]; at 50.0 µM 53%

CCOC(=S)S
inactive: [1]; [7] 43% | [2]; [7] 17% | [3]; [7] 4% | [4]; [7] 12% | [4]; [8] 66% | [5]; [7] 29% | [6]; [7] 31%
active: [1]; [8] 99% | [1]; at 50.0 µM 98.9% | [2]; [8] 100% | [2]; at 50.0 µM 99.6% | [3]; [8] 99% | [3]; at 50.0 µM 99.5% | [4]; at 50.0 µM 95.8% | [5]; [8] 99% | [5]; at 50.0 µM 99.2% | [6]; [8] 99% | [6]; at 50.0 µM 99.2%

CN1CSC(=S)N(C)C1
inactive: [1]; [7] 21% | [2]; [7] 19% | [3]; [7] 17% | [4]; [7] 13% | [5]; [7] 4% | [6]; [7] 4%
active: [1]; [8] 95% | [1]; at 50.0 µM 97.3% | [2]; [8] 99% | [2]; at 50.0 µM 99.5% | [3]; [8] 97% | [3]; at 50.0 µM 95.9% | [4]; [8] 98% | [4]; at 50.0 µM 94.3% | [5]; [8] 96% | [5]; at 50.0 µM 99.5% | [6]; [8] 96% | [6]; at 50.0 µM 95.7%

COc1cc2c(c(OC)c1OC)-c1ccc(O)c(=O)cc1C(NC(C)=O)CC2 (configuration not stated)
inactive: [1]; [7] 1% | [1]; [8] 3% | [1]; at 50.0 µM -26.1% | [2]; [7] -1% | [2]; [8] -8% | [2]; at 50.0 µM 17.3% | [3]; [7] -15% | [3]; [8] 16% | [3]; at 50.0 µM -1.4% | [4]; [7] -21% | [4]; [8] 8% | [4]; at 50.0 µM 45.5% | [5]; [7] -7% | [5]; [8] 6% | [5]; at 50.0 µM 1.05% | [6]; [7] -9% | [6]; [8] -2% | [6]; at 50.0 µM 59.6%

CCn1c(O)c(C(=O)NC(C)c2ccc([N+](=O)[O-])cc2)c(=O)n(CC)c1=S (configuration not stated)
inactive: [1]; [7] 31% | [2]; [7] 33% | [3]; [7] 24% | [4]; [7] 17% | [4]; [8] 46% | [5]; [7] 9% | [6]; [7] 35%
active: [1]; [8] 91% | [1]; at 50.0 µM 86.5% | [2]; [8] 96% | [2]; at 50.0 µM 91.4% | [3]; [8] 83% | [3]; at 50.0 µM 90.6% | [4]; at 50.0 µM 88.8% | [5]; [8] 78% | [5]; at 50.0 µM 89.3% | [6]; [8] 92% | [6]; at 50.0 µM 87%

Source: PubChem BioAssay (NCI)
